The values that follow come from the supplement of paper PMC9694430.

Common to all, as to assay: thermal shift delta Tm vs DMSO control; higher = stronger stabilization (binding)
What all share (settings): 12.5 µM; protein concentration 2 µM

One experiment deals with LOC_OS02G45750-cb003. Summed up: (§1)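 Rice kinase domain constructs, made in E. coli and purified, were placed in 96-well plates at 2 μM in 19.5 μl of 100 mM potassium phosphate pH 7.5, 150 mM NaCl, 10% glycerol and 5 × SYPRO Orange, with compound in DMSO. A temperature ramp from 25°C to 95°C at 0.05°C/s was used for differential scanning fluorimetry. The melting temperature shift is a triplicate mean compared with DMSO-only protein, derived from Boltzmann fits.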

A further experiment has as its system LOC_OS02G54510-cb004. The essentials: as §1
The test system of another experiment is LOC_OS03G04050-cb001. Summed up:
as §1

The next experiment has as its system LOC_OS03G12390-cb001. The essentials: as §1
The next experiment relates to LOC_OS03G27990-cb004. The essentials:
as §1

The subject of a further experiment is LOC_OS03G50450-cb001. The essentials: as §1
In a further experiment the test system is LOC_OS03G50810-cb003. The essentials: as §1
Another experiment deals with LOC_OS04G35114-cb001. Summed up:
as §1

The next experiment has as its system T1, LOC_OS04G38480-cb003.
T1 sequence (whole entry): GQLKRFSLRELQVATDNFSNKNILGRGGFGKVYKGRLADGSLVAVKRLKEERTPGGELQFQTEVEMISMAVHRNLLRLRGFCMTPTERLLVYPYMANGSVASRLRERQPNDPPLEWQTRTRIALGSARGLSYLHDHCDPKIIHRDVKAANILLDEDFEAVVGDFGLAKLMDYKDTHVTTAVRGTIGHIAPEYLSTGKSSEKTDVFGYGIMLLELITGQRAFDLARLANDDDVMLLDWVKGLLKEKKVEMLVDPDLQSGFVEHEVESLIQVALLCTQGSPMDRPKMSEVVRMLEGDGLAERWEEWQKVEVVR
The essentials:
as §1

In another experiment the test system is T2, LOC_OS04G41100-cb001.
T2 sequence (whole entry): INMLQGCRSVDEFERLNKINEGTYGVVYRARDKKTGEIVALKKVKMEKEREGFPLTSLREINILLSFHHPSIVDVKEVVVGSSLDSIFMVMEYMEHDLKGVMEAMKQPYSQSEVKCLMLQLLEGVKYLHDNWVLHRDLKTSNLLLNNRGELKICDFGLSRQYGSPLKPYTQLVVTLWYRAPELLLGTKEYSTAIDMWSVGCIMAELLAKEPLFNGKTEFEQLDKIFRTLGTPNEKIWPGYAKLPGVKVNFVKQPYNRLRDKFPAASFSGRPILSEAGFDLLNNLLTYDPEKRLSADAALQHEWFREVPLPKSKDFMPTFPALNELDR
The essentials: as §1

Another experiment has as its system LOC_OS04G57630-cb004. The essentials: as §1
The subject of another experiment is LOC_OS05G07850-cb002. The essentials:
as §1

Another experiment concerns LOC_OS05G16824-cb004. Summed up:
as §1

The subject of the next experiment is LOC_OS05G28520-cb001. The essentials:
as §1

A further experiment relates to LOC_OS05G30820-cb001. The essentials:
as §1

The test system of a further experiment is LOC_OS05G43570-cb004. The essentials: as §1
The subject of a further experiment is LOC_OS06G16330-cb003. The essentials: as §1
Another experiment has as its system T3, LOC_OS06G22820-cb001.
T3 sequence (whole entry): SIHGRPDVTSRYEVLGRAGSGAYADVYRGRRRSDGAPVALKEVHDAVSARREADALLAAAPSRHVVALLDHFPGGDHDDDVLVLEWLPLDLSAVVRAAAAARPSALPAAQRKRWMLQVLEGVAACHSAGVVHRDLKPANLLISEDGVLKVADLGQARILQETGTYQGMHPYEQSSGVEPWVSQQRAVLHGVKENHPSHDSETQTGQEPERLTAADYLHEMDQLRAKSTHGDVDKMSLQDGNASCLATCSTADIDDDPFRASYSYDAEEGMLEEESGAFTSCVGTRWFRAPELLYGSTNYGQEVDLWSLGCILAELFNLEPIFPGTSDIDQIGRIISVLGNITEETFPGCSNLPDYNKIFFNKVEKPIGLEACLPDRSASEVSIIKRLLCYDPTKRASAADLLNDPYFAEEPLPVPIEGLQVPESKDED
The essentials:
as §1

The test system of a further experiment is LOC_OS07G06570-cb004. The essentials:
as §1

The subject of a further experiment is LOC_OS07G07230-cb001. The essentials:
as §1
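Note: purified Escherichia coli-expressed rice kinase domain construct.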

LOC_OS06G16330-cb003, sequence (as listed by the source): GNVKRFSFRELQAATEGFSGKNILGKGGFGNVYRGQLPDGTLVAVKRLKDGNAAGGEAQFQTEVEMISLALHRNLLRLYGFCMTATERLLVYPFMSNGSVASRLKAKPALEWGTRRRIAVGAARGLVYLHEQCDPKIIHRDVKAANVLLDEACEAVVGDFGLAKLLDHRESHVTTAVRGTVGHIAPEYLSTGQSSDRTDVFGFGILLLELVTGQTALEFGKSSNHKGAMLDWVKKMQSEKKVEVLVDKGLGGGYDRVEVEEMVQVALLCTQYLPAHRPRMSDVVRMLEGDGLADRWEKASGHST

As for `C[C@H](Nc1ncnc2nc[nH]c12)c1cc2cccc(Cl)c2c(=O)n1-c1ccccc1` [Duvelisib (IPI-145, INK1197)], the “thermal shift delta Tm” value with LOC_OS02G45750-cb003 was -1.36 °C; with LOC_OS02G54510-cb004, 2.02 °C; in the experiment with LOC_OS03G04050-cb001, -0.19 °C; in the experiment with LOC_OS03G12390-cb001, -0.34 °C; with LOC_OS03G27990-cb004, -0.31 °C; in the experiment on LOC_OS03G50450-cb001, 0.38 °C. In addition, the “thermal shift delta Tm” value in the experiment on LOC_OS03G50810-cb003 is 0.72 °C; with LOC_OS04G35114-cb001 it was -1.37 °C; in the experiment with LOC_OS04G38480-cb003 it was 0.01 °C; in the experiment with LOC_OS04G41100-cb001, 0.58 °C; with LOC_OS04G57630-cb004, -0.24 °C; in the experiment with LOC_OS05G07850-cb002, 0.17 °C. Further, the “thermal shift delta Tm” value in the experiment on LOC_OS05G16824-cb004 came to 0.84 °C; in the experiment on LOC_OS05G28520-cb001, 0.82 °C; with LOC_OS05G30820-cb001, 0.45 °C; with LOC_OS05G43570-cb004 it was 0.49 °C; in the experiment on LOC_OS06G16330-cb003, 0.28 °C; in the experiment with LOC_OS06G22820-cb001 it was 0.69 °C. For the same compound, the entries for the “thermal shift delta Tm” value with LOC_OS07G06570-cb004 and in the experiment with LOC_OS07G07230-cb001 were 0.07 °C and 12.2 °C, respectively.

Regarding `COc1cc(CCc2cc(NC(=O)c3ccc(N4CC(C)NC(C)C4)cc3)n[nH]2)cc(OC)c1` (stereo not given), the “thermal shift delta Tm” value with LOC_OS02G45750-cb003 is 7.06 °C; in the experiment with LOC_OS02G54510-cb004, 0.23 °C; with LOC_OS03G04050-cb001 it was 0.27 °C; in the experiment with LOC_OS03G12390-cb001, 1.22 °C; in the experiment on LOC_OS03G27990-cb004 it was 1.11 °C; in the experiment on LOC_OS03G50450-cb001 it was 0.29 °C. Also, the “thermal shift delta Tm” value in the experiment with LOC_OS03G50810-cb003 amounted to 4.8 °C; with LOC_OS04G35114-cb001 it was 5.76 °C; with LOC_OS04G38480-cb003, 0.62 °C; in the experiment with LOC_OS04G41100-cb001 it was 1.99 °C; in the experiment on LOC_OS04G57630-cb004, 2.33 °C; in the experiment on LOC_OS05G07850-cb002, 3.41 °C. Besides, the “thermal shift delta Tm” value in the experiment with LOC_OS05G16824-cb004 was found to be 4.73 °C; in the experiment with LOC_OS05G28520-cb001 it was 6.65 °C; in the experiment with LOC_OS05G30820-cb001, 0.59 °C; in the experiment on LOC_OS05G43570-cb004, 0.4 °C; with LOC_OS06G16330-cb003, 2.54 °C; in the experiment on LOC_OS06G22820-cb001, 0.35 °C. Besides, the entries for the “thermal shift delta Tm” value in the experiment on LOC_OS07G06570-cb004 and with LOC_OS07G07230-cb001 were 0 °C and -0.08 °C, respectively.

As to `CC(C)(C)c1cc(NC(=O)Nc2ccc(-c3cn4c(n3)sc3cc(OCCN5CCOCC5)ccc34)cc2)no1` [Quizartinib (AC220)], the “thermal shift delta Tm” value with LOC_OS02G45750-cb003 is -0.83 °C; with LOC_OS02G54510-cb004, 0.02 °C; in the experiment on LOC_OS03G04050-cb001 it was -0.02 °C; in the experiment with LOC_OS03G12390-cb001 it was 0.08 °C; with LOC_OS03G27990-cb004 it was 0.09 °C; with LOC_OS03G50450-cb001, -0.11 °C. For the same compound, the “thermal shift delta Tm” value with LOC_OS03G50810-cb003 turned out to be 0.82 °C; in the experiment on LOC_OS04G35114-cb001, 0.41 °C; in the experiment with LOC_OS04G38480-cb003, 0.67 °C; with LOC_OS04G41100-cb001, 0.81 °C; in the experiment with LOC_OS04G57630-cb004, 0.97 °C; in the experiment on LOC_OS05G07850-cb002, 1.54 °C. The “thermal shift delta Tm” value was -1.62 °C with LOC_OS05G16824-cb004; 0.28 °C in the experiment with LOC_OS05G28520-cb001; 0.82 °C with LOC_OS05G30820-cb001; 0.27 °C in the experiment with LOC_OS05G43570-cb004; 0 °C with LOC_OS06G16330-cb003; 0.73 °C in the experiment with LOC_OS06G22820-cb001. The “thermal shift delta Tm” value with LOC_OS07G06570-cb004 came to 1.04 °C; with LOC_OS07G07230-cb001, 0.45 °C.
